The results in this text go back to PubChem BioAssay (NCATS).

Each structure is given as a SMILES string. Results filed as inconclusive are left out. Active and inactive are the calls of the source. Calls follow the shape of the dose curve; as a rule, active = well fitted cell-killing curve with a large enough effect; inconclusive = small, poorly fitted or top-dose-only effect, or effect the other way; inactive = no such curve, though single readings can be large or run the other way.

A short description of assay [1]: Viability qHTS for spleen associated tyrosine kinase inhibitor (SYKi) naive MV4-11 cells (AID 1963823). Also: nearly all actives have a fitted effect of over 40% in size. In a few lines:
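Compounds were dispensed acoustically onto plates, MV4-11 cells (SYKi-naive) added at 500 per well, and plates incubated 72 hr at 37 C. CellTiter-Glo was added and luminescence measured after 10 min.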

Assay [2] in a line: Viability qHTS for spleen associated tyrosine kinase inhibitor (SYKi) drug resistant MV4-11 cells (AID 1963824). Also: nearly all actives have a fitted effect of over 35% in size. In a few lines: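 CellTiter-Glo luminescence, read 10 min after reagent addition, reports viability after a 72 hr compound exposure. Cells are an MV4-11 line made resistant to SYK inhibition, seeded at 500 per well onto compound-containing plates.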
Potency is read from the fitted curve at half-maximal effect.

In the case of `Cc1cccc(NC(=O)N[C@H]2CN(C)c3ccccc3C(c3ccccc3)=N2)c1`, the Potency in assay [1] was 25900 nM (active).
Turning to `C[C@@H](CN1CCC2(CC1)C(=O)NCN2c1cccc(F)c1)NC(=O)c1ccc(Br)cc1`, the Potency in assay [1] was 16400 nM (active); in assay [2], 13000 nM (active).
As to `C[C@]12CC[C@H](O[C@@H]3O[C@H](CO)[C@@H](O)[C@H](O)[C@H]3O[C@@H]3O[C@H](CO)[C@@H](O)[C@H](O)[C@H]3O)CC1=CC[C@@H]1[C@@H]2CC[C@]2(C)[C@@H](C3=CC(=O)OC3)CC[C@]12O`, the Potency in assay [1] is 6110 nM (active); in assay [2] it was 4320 nM (active).
On to `CCOP(=O)(OCC)Oc1ccc2c(C)cc(=O)oc2c1`, for which the Potency result in assay [1] is “inactive”.
As for `C[C@]12CCC(=O)C=C1CC[C@@H]1[C@@H]2[C@@H](O)C[C@]2(C)C(=O)CC[C@@H]12`, the Potency entry in assay [1] is “inactive”.
As for `CN1CCc2cc3c(cc2C1C1OC(=O)c2c1ccc1c2OCO1)OCO3` (configuration not stated), the Potency entry in assay [1] and in assay [2] was “inactive” in each case.
As for `CC(C)C(=O)O[C@H]1[C@@H]2[C@H](C)C(=O)O[C@@H]2C[C@@H](C)[C@@H]2C=CC(=O)[C@]21C`, the values for the Potency in assay [1] and in assay [2] were 3600 nM (active) and 2270 nM (active), respectively.
With `CC(C)=C1CC[C@]23CO[C@H](C2)[C@@](O)(C(=O)O)CCC13` (some centres not stated), the Potency entry in assay [1] is “inactive”.
For `CC[C@H]1C[C@@H]2CC[C@@H](O2)[C@@H](C)C(=O)O[C@H](CC)C[C@H]2CC[C@H](O2)[C@H](C)C(=O)O[C@@H](C)C[C@@H]2CC[C@@H](O2)[C@@H](C)C(=O)O[C@H](CC)C[C@H]2CC[C@H](O2)[C@H](C)C(=O)O1`, the Potency was 12.2 nM (active) in assay [1] and 13.7 nM (active) in assay [2].
In the case of `CN1C[C@@H]2CN(c3ccc(-c4ccccc4)nn3)C[C@@H]2C1`, in assay [1], the Potency result was “inactive”. In assay [2], the Potency was 580 nM (active).
In the case of `NC(=O)c1ncn2c1CN=C(c1ccccc1Br)c1cc(F)ccc1-2`, the Potency in assay [1] was 20600 nM (active). Further, the Potency result in assay [2] was “inactive”.
With `CO[C@H]1C[C@H](O[C@H]2CC[C@]3(C=O)[C@H]4CC[C@]5(C)[C@@H](C6=CC(=O)OC6)CC[C@]5(O)[C@@H]4CC[C@]3(O)C2)O[C@H](C)[C@H]1O`, the Potency in assay [1] was 63.2 nM (active); in assay [2] it was 39.9 nM (active).
On to `CC(=O)OC[C@]12C[C@H](OC(C)=O)C(C)=C[C@H]1O[C@@H]1[C@H](O)[C@@H](O)[C@@]2(C)[C@]12CO2`, for which the Potency result in assay [1] and in assay [2] was “inactive” each time.
Turning to `CC[C@H]1C2CC3[C@@H]4N(C)c5ccccc5[C@]45C[C@@H]([C@H]2[C@H]5O)N3[C@H]1O`, the Potency entry in assay [1] was “inactive”.
For the compound `Nc1ncnc2c1ncn2[C@@H]1O[C@@H]2COP(O)(=S)O[C@H]2[C@H]1O` (some centres not stated), the viability (% of control) in assay [1] is 76.1% [at 9.25 µM] (inactive). Moreover, in assay [2], the viability, % of control was 81% [at 9.25 µM] (inactive).
Take `COC1CC(O[C@H]2CC[C@]3(C=O)C4CC[C@]5(C)[C@@H](C6=CC(=O)OC6)CC[C@]5(O)[C@@H]4CC[C@@H]3C2)OC(C)C1O[C@@H]1O[C@H](CO)[C@@H](O[C@@H]2O[C@H](CO)[C@@H](O)[C@H](O)[C@H]2O)[C@H](O)[C@H]1O` (some centres not stated): the Potency was 174 nM (active) in assay [1] and 123 nM (active) in assay [2].
On to `CC(C)C1(OO)C=C2C(=O)CC3C(C)(C(=O)O)CCCC3(C)C2CC1` (configuration not stated), for which the Potency result in assay [1] was “inactive”.
Take `CC1CCCC(O)CCC/C=C/c2cc(O)cc(O)c2C(=O)O1` (configuration not stated): the Potency in assay [1] is 14300 nM (active).
In the case of `Cc1cccc(NC(=O)c2ccc(C(F)(F)F)cc2C(=O)O)n1`, the Potency entry in assay [1] and in assay [2] was “inactive” each time.
In the case of `CN1CN(c2ccccc2)C2(CCN(CCCC(=O)c3ccc(F)cc3)CC2)C1=O`, the Potency result in assay [1] is “inactive”.
Consider `CC1CCCC(O)CC(=O)Cc2cc(O)cc(O)c2C(=O)O1` (configuration not stated), for which the Potency entry in assay [1] and in assay [2] was “inactive” throughout.
As to `CC[C@H]1C2CC3[C@@H]4N(C)c5ccccc5[C@]45C[C@@H]([C@H]2[C@H]5O)N3[C@@H]1O`, in assay [1], the Potency result is “inactive”.
For the compound `C[C@]12CC[C@H](O)C[C@@H]1CC[C@@H]1[C@@H]2CC[C@]2(C)[C@@H](C3=CC(=O)OC3)CC[C@]12O`, the Potency in assay [1] is 3210 nM (active); in assay [2], 2550 nM (active).
Take `COC(=O)C1(C)CCC(O)C2(C)c3cc(O)c(C(C)C)cc3C(O)C(OC(C)=O)C12` (configuration not stated): in assay [1], the Potency result was “inactive”.
As for `CC(C)(NC(=O)[C@@H](N)Cc1ccc(O)cc1)C(=O)N[C@@H](Cc1cc2ccccc2[nH]1)C(=O)N[C@@H](Cc1ccccc1)C(=O)O`, the Potency in assay [1] was 3350 nM (active).
As to `C[C@]12CC[C@H](O[C@@H]3O[C@H](CO)[C@@H](O)[C@H](O)[C@H]3O)CC1=CC[C@@H]1C2CC[C@]2(C)[C@@H](C3=CC(=O)OC3)CC[C@]12O` (some centres not stated), in assay [1], the Potency is 2730 nM (active).
On to `c1ccc([C@@H]2C[C@H]2NC2CCNCC2)cc1`, for which the Potency result in assay [1] was “inactive”.
Consider `COc1ccn(C)c(=O)c1C#N`, for which the Potency entry in assay [1] is “inactive”.
